Measurements published in PubChem BioAssay (NCI).
About 83,000 compounds went through this panel and 20% of them were active in at least one assay; those are over-represented in the sample as a whole.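 Cells were grown in 96-well plates and exposed to the test compound at a single concentration for 48 hours; results are reported as percent growth, with values below 10 considered active.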 Values without a mark were called inactive. The source made the active and inactive calls.

system: SNB-19 CNS; experiment: NCI-60 one-dose screen, 48 h (100 = growth as untreated, 0 = no growth, -100 = all killed); conditions: 10 µM unless noted

Compound | growth
CN1CCN(c2ccc(-c3ccc4ncc(C#N)c(Nc5ccc(F)c(Cl)c5)c4c3)cc2)CC1 | 72.7%
CNc1ccc(Nc2cccc(C)c2)c2c1C(=O)c1ccccc1C2=O | 99.6%
O=C(Nc1ccc(Cl)cc1F)c1ccccc1O | 45.8%
O=C1CCC(C(=O)NCCNCCNC(=O)C2CCC(=O)N2)N1 (stereo not drawn) | 98.3%
CC/C=C\C[C@@H](O)C/C=C1/C(=O)C=C[C@H]1C/C=C\CCCC(=O)OC | 33.7%
Cc1ccc(C(=O)NN2C(=O)CSC2c2cccc([N+](=O)[O-])c2)cn1 (stereo not drawn) | 93.2%
CNCCCNc1nc2ccccc2c2c(=O)c3cc(OC)ccc3sc12 | 79.3%
COc1ccc(-c2[nH]c3ccc(OC)cc3c2/C=C(\C#N)S(=O)(=O)c2ccccc2)cc1 | 31.1%
N[C@@H](Cc1ccccc1)[C@@H](O)C(=O)NCc1ccc(F)cc1 | 97.6%
COc1cc(CCC[P+](c2ccccc2)(c2ccccc2)c2ccccc2)c(OC)c(OC)c1OC | 78%
O=C(Nc1ccc(OS(=O)(=O)c2ccc(F)cc2)cc1)c1ccc(Cl)cc1 | 99.4%
CC(=O)OC[C@H]1OC(Sc2sc(C(=O)c3ccc(Br)cc3)c(N)c2-c2nc3ccccc3s2)[C@H](OC(C)=O)[C@@H](OC(C)=O)[C@H]1OC(C)=O (stereo partly drawn) | 87.4%
CCOc1c(B(O)O)cccc1-c1nc2ccc3[nH]ncc3c2c2c1CCCC2 | 85.2%
Cc1ccc(-c2nc3c(c(-c4ccccc4)nn3-c3ccccc3)c(-c3ccc(O)cc3)c2C#N)cc1 | 69.1%
C/C(=C\C(=O)c1ccc(Cl)cc1)c1ccc(Cl)cc1 | 99.9%
CCC12CCC[N+]3([O-])CCC4(C(=Nc5ccccc54)C(O)(C(=O)OC)C1)C23 (stereo not drawn) | 102%
CCN1C(=O)N(CC)C2Nn3c(s/c(=C4\C(=O)N(CCC(C)C)c5ccccc54)c3=O)=NC21 (stereo not drawn) | 88.6%
S=c1nc(-c2ccccc2)oc(=NC2CCCCC2)n1C1CCCCC1 | 28.7%
NC[C@@H]1O[C@H](O[C@@H]2[C@@H](CO)OC(O[C@@H]3[C@@H](O)[C@H](N)C[C@H](N)[C@H]3OC3O[C@H](CN)[C@@H](O)[C@H](O)[C@H]3N)[C@@H]2O)[C@H](N)[C@@H](O)[C@@H]1O (stereo partly drawn) | 115%

Compound | growth
Cc1cc(=O)oc2cc(OC(=O)N3CCN(C)CC3)ccc12 | 100%
C=CCc1cc(C)ccc1NC(C(=O)NCC(=O)OC)c1ccccc1 (stereo not drawn) | 105%
COc1ccc(OC)c(/C=C/C(=O)N/N=C/c2ccccc2)c1 | 47.9%
COc1ccc(/C=N/Nc2cc(=O)[nH]c3ccc(Cl)cc23)cc1 | 85.8%
CCOC(=O)c1[nH]c(C)c(C(=O)OCc2ccccc2C#N)c1C | 97.1%
COc1cc(Nc2nc(NCCN)nc3cc[nH]c(=O)c23)cc(OC)c1 | 102%
COc1cc(/C=C/c2c(C(C)=O)c(C)nc3ccccc23)cc(OC)c1OC | 39.4%
Cc1nc2ccccc2c(/C=C/c2ccc(Cl)cc2)c1C(=O)/C=C/c1ccc(C(F)(F)F)cc1 | -80.4% (active)
O=C(N/N=C/[C@H](O)[C@H](O)[C@H](O)CO)c1ccc(NC(=O)c2cccnc2)cc1 | 97.7%
COc1cccc(-c2nc(-c3ccc(NC(=O)c4ccccc4)cc3)[nH]c2-c2ccnc(Br)c2)c1 | 33.6%
CCCCn1c(=O)c(-c2cc(-c3ccc(Cl)cc3)nc(-c3ccc(Cl)cc3)c2)cc2cc(Cl)ccc21 | 96%
O=S(=O)(NCCCNc1cc(-c2c(-c3cccc(O)c3)nc3sccn23)ccn1)c1cccc2ccccc12 | 66.5%
COc1cccc2c(=O)c3c(sc12)c(N1CCNCC1)nc1ccccc13 | 80%
COc1cc(-c2nc3sccn3c2-c2ccnc(NCCCNS(=O)(=O)c3ccc(F)cc3)n2)ccc1F | 96.3%
CCCCC[C@H](O)C/C=C1/C(=O)C=C[C@@H]1C/C=C\CCCC(=O)O | 83.4%
CCCCCCN1C(=O)/C(=c2\sc3n(c2=O)C2C(NN=3)N(CC)C(=O)N2CC)c2ccccc21 (stereo not drawn) | 22.5%
COc1cccc2c(=O)c3c(sc12)c(NCCCN)nc1ccccc13 | 51%
COc1ccc2c(c1)c(-c1nn3cc(-c4cccs4)nc3s1)cn2C | 82.5%
CCOC(=O)Nc1ccc(-c2nc(-c3cccc(OC)c3)c(-c3ccnc(Br)c3)[nH]2)cc1 | 46.1%
